Reference: the supplement of paper PMC10127200
Counter-ions that a name gives are not always drawn.

test system: OVCAR4; assay: Euclidean distance of Cell Painting phenotypic profile (signed KS, 77 features) to DMSO centroid (dimensionless distance); 5 or 10 uM (library dependent); higher = stronger phenotypic change vs DMSO (phenoactivity); details: 48 h
In short: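 Five cancer lines and a healthy fibroblast line received library compounds at 10 or 5 uM (library-dependent, 0.1% DMSO final) for 48 h. Stained cells were imaged confocally at 20X (9 fields/well). Harmony extracted 77 features, each scored as a signed Kolmogorov-Smirnov statistic against same-plate vehicle wells. Profiles were plate-position corrected, correlation-weighted and replicate-averaged at the top dose. Phenoactivity is the Euclidean distance from each profile to the median vehicle profile.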

Structure (SMILES)	Euclidean distance
COc1nc(C)nc(Cl)c1NC1=NCCN1 [Moxonidine]	1.43
CO[C@H]1C[C@@H]2CC[C@@H](C)[C@@](O)(O2)C(=O)C(=O)N2CCCC[C@H]2C(=O)O[C@H]([C@H](C)C[C@@H]2CC[C@H](n3cnnn3)[C@H](OC)C2)CC(=O)[C@H](C)/C=C(\C)[C@@H](O)[C@@H](OC)C(=O)[C@H](C)C[C@H](C)/C=C/C=C/C=C/1C [Zotarolimus(ABT-578)]	2.09
N#CC(c1ccnc(OCc2ccc(CN3CCOCC3)cc2)n1)c1nc2ccccc2s1 (configuration not stated) [Bentamapimod]	1.36
CC(N/C(=N\C#N)Nc1ccncc1)C(C)(C)C (configuration not stated) [Pinacidil]	1.54
CN1CCN2c3ncccc3Cc3ccccc3C2C1 (configuration not stated) [Mirtazapine]	1.12
Cc1cn([C@H]2C=C[C@@H](CO)O2)c(=O)[nH]c1=O [Stavudine (d4T)]	1.06
CN1CCC(NC(=O)c2cc(-c3c(O)cc(O)cc3Oc3ccc([N+](=O)[O-])cc3)on2)CC1	3.04
CN1[C@@H]2CC[C@H]1C[C@@H](OC(=O)c1c[nH]c3ccccc13)C2 [Tropisetron]	1.17
Cc1cc(C)cc(OCC2CNC(=O)O2)c1 (configuration not stated) [Metaxalone]	1.15
O=C(Nc1ccc(Cl)cc1)Nc1ccc(Cl)c(Cl)c1 [Triclocarban]	2.98
CC1(C)O[C@H]2CC(=O)OC[C@]23[C@H]2CC[C@@]4(C)[C@H](c5ccoc5)OC(=O)[C@H]5O[C@]54[C@]2(C)C(=O)C[C@@H]13 [Limonin]	1.05
CN1CCC(=C2c3ccccc3C=Cc3ccccc32)CC1 [Cyproheptadine hydrochloride]	0.968
CC1(C)S[C@@H]2[C@H](NC(=O)[C@H](N)c3ccc(O)cc3)C(=O)N2[C@H]1C(=O)O [Amoxicillin trihydrate]	1.31
Oc1ccc(C2CNCCc3c2cc(O)c(O)c3Cl)cc1 (configuration not stated) [Fenoldopam mesylate]	0.867
O=C1NC(=O)/C(=C/c2cccc(C(F)(F)F)c2)S1	0.797
O=C(O)CNC(=O)c1ncc(-c2cccc(Cl)c2)cc1O [Vadadustat]	2.35

Structure (SMILES)	Euclidean distance
CCOC(=O)[C@H](CCc1ccccc1)N[C@@H](C)C(=O)N1Cc2cc(OC)c(OC)cc2C[C@H]1C(=O)O [Moexipril HCl]	1.78
CCCC(=O)O[C@]1(C(=O)CCl)[C@H](C)C[C@@H]2[C@@H]3CCC4=CC(=O)C=C[C@]4(C)[C@]3(F)C(=O)C[C@@]21C [clobetasone butyrate]	2.23
Oc1ccc(OCc2ccccc2)cc1 [Monobenzone]	2.11
O=C(Nc1ccncc1)c1cc([N+](=O)[O-])ccc1Cl	2.04
CN(C)C[C@@H]1CCn2cc(c3ccccc32)C2=C(C(=O)NC2=O)c2cn(c3ccccc23)CCO1	4.42
Cc1cc(Nc2ncnc3ccc(-c4ccc(CNCCS(C)(=O)=O)o4)cc23)ccc1Oc1ccn2ncnc2c1 [HER2-Inhibitor-1]	1.22
CC(C)(C)C(=O)Oc1ccc(S(=O)(=O)Nc2ccccc2C(=O)NCC(=O)O)cc1 [Sivelestat (ONO-5046)]	0.797
Cc1cc(OCCCS(C)(=O)=O)cc(C)c1-c1cccc(COc2ccc3c(c2)OC[C@H]3CC(=O)O)c1	1.88
COc1cc2c(cc1OC)CN(CCc1ccc(NC(=O)c3cc(OC)c(OC)cc3NC(=O)c3cnc4ccccc4c3)cc1)CC2 [Tariquidar]	1.04
COc1nccnc1NS(=O)(=O)c1ccc(N)cc1 [Sulfalene(SMPZ)]	0.917
CC(=O)O[C@@]12CO[C@@H]1C[C@H](O)[C@@]1(C)C(=O)[C@H](O)C3=C(C)[C@@H](OC(=O)[C@H](O)[C@@H](NC(=O)OC(C)(C)C)c4ccccc4)C[C@@](O)([C@@H](OC(=O)c4ccccc4)[C@H]21)C3(C)C [Docetaxel]	2.64
CC(C)Cn1cnc2c(N)nc3ccccc3c21 [Imiquimod]	0.537
CC(=O)N1CCN(CCOc2ccc(C3CCN(C4=Nn5c(nnc5C(F)(F)F)CC4)CC3)cc2)CC1	2.66
CC1(C)CC(=O)c2c(C(F)(F)F)nn(-c3ccc(C(N)=O)c(N[C@H]4CC[C@H](OC(=O)CN)CC4)c3)c2C1	2.62
Cc1cc(CN2CCN(c3c(Br)cnc4nc(-c5ccc(N6CCN(C)CC6)cc5)[nH]c34)CC2)no1	1.25
O=C(NC(NC(=S)Nc1ccc(F)c([N+](=O)[O-])c1)C(Cl)(Cl)Cl)C(c1ccccc1)c1ccccc1 (configuration not stated)	1.25
